Assay outcomes from PubChem.
In the library only some 6.9% were active in any assay of this set; here they are far more common.
SW480 rerep: A quantitative high throughput screen for small molecules that induce DNA re-replication in SW480 colon adenocarcinoma cells | actives 1.8% (n = 340,000) | SW480 DNA re-replication, Hoechst DNA content imaging, 48 h | Potency, µM (doses to about 46.1 µM), for inactives: at the top dose re-replication activation, hits mostly activators | AID 624297, 2012; note: potency is the fitted concentration of half-maximal effect; % of control where 0% means no effect; nearly all actives have a fitted effect of over 55% in size
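Compounds, transferred as 23 nL by pin tool, were incubated with cells for 48 hr; DNA content per nucleus was then quantified by Hoechst staining and fluorescence plate imaging.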
KB-3-1 cytotox: qHTS assay for MDR1-selective chemotherapeutics: Primary screen using the parental adenocarcinoma cell KB-3-1; KB-3-1 viability, CellTiter-Glo ATP luminescence, 72 h; actives 1.4% (n = 400,000); Potency, µM (titrated, usually from 46.1 µM), hits mostly cytotoxic; note: potency is the fitted concentration of half-maximal effect; % is set by controls: 0 for no effect and ±100 for the full control effect; nearly all actives have a fitted effect of over 60% in size
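Parental KB-3-1 adenocarcinoma cells in phenol-red-free DMEM with 10% FBS were pin-treated with compounds at several concentrations, incubated 72 h at 37 °C, and viability read by CellTiter-Glo luminescence; concentration-effect curves were fitted after normalization.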
KB-V1 MDR tox: qHTS assay for MDR1-selective chemotherapeutics: Primary screen using the drug-selected MDR subline cells KB-V1; KB-V1 MDR cells viability, CellTiter-Glo, 72 h; Potency, µM (titrated, usually from 46.1 µM), most hits filed as cytotoxic; actives 3.4% (n = 400,000); AID 1347076, 2019; note: potency is the fitted concentration of half-maximal effect; % is set by controls: 0 for no effect and ±100 for the full control effect; nearly all actives have a fitted effect of over 60% in size
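Cytotoxicity toward P-gp-expressing KB-V1 cells was determined as loss of CellTiter-Glo luminescence after 72 h at 37 degrees C. Compounds were tested in quantitative HTS format across a concentration range, with curves fitted to normalized data.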
Giardia killer: Small Molecules that selectively kill Giardia lamblia: qHTS. activity change, % at 7.66 µM, hits read low. AID 540267, 2011. Giardia lamblia trophozoite viability. actives 0.15% (n = 340,000); in the data active = activity change below about -80%; inconclusive = between about -30% and that limit;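 note: parasites exposed to compound for two days anaerobically before the ATP read; % is set by controls: 0 for no effect and ±100 for the full control effect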
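Luminescence from cellular ATP indicates surviving trophozoites (100 cells/well) following 48 hrs anaerobic compound treatment at 37 deg C; signal develops 15-30 min at room temperature.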
ASM inhibitor: Inhibitors of Secretory Acid Sphingomyelinase (S-ASM): qHTS; placental ASM, HMU-PC fluorogenic substrate, 60 min; Sphingomyelin phosphodiesterase (Homo sapiens), P17405; Potency, µM (doses to about 57.5 µM), for the others: at the highest dose activity change, negative = inhibition, usual class: inhibitors; AID 504937, 2011; actives 0.006% (n = 340,000); note: potency is the fitted concentration of half-maximal effect
Target sequence (P17405 47-631 limits assumed): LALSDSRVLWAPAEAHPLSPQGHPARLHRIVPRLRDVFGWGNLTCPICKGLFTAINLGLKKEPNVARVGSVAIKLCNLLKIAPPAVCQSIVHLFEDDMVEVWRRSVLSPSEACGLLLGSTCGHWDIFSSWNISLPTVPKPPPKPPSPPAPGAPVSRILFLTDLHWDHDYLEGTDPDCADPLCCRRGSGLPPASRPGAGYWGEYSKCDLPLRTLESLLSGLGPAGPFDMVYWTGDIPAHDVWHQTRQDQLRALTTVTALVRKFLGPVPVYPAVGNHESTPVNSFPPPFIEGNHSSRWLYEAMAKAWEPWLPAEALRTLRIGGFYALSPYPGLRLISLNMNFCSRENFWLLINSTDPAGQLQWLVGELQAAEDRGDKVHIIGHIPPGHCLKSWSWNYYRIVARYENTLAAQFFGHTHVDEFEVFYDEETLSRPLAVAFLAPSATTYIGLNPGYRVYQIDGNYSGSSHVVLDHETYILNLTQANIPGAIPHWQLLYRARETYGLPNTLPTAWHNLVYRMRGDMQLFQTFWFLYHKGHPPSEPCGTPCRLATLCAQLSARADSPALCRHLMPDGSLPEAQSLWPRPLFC
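Human placenta-derived ASM preincubated with compound 10 min at room temperature, then reacted with 9 uM (final) fluorogenic HMU-PC substrate for 60 min at 37 C. Stop solution raises pH to 10; fluorescence read at Ex 386/Em 447 nm.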
MCF10A rereplic: A quantitative high throughput screen for small molecules that induce DNA re-replication in MCF 10a normal breast cells; MCF 10A DNA re-replication, Hoechst nuclear intensity, 48 h; Potency, µM (series often up to 46.1 µM), for the others: at the highest dose activity, positive = re-replication, usual class: activators; actives 2.9% (n = 350,000); AID 624296, 2012; note: potency is the fitted concentration of half-maximal effect; % of control where 0% means no effect; nearly all actives have a fitted effect of over 50% in size
* hit, by the source's call; i = inactive; ? = inconclusive; . = no result given. Unless noted, calls come from the whole dose curve; as a rule, active = well fitted curve in the direction sought with a large enough effect; inconclusive = small, poorly fitted or top-dose-only effect, or another doubt; inactive = no such curve, though single readings can be large; an effect the other way counts as inactive or inconclusive.

SMILES	SW480 rerep	KB-3-1 cytotox	KB-V1 MDR tox	Giardia killer	ASM inhibitor	MCF10A rereplic
CN1CCCN(C(=O)Cc2c(Cl)cccc2Cl)c2nc3ccccc3nc21	16.4µM*	i	i	-5.7	380.9%	?
Cc1cccc(-c2noc(CSc3nc(-c4ccc(F)cc4)cc(=O)[nH]3)n2)c1	.	i	i	.	.	.
COc1cc(Cn2c3ccc(NC(=O)CCc4ccccc4)cc3c(=O)n2C)ccc1F	.	9.2µM*	5.8µM*	.	.	.
CN1CCN(c2ncc3c(n2)CCN(Cc2ccc(Br)s2)C3)CC1	.	i	i	.	.	.
O=C(C/C=N/OCc1c(Cl)cccc1Cl)c1cnc(-c2ccccc2)s1	1.8%	i	i	3.4	-3.1%	15.5%
COc1ccc(OC(C)C(=O)Nc2cccc([N+](=O)[O-])c2)cc1 (centres undefined)	-149.3%	i	16.4µM*	-12.8	3.0%	-42.6%
COc1ccc2cc(C#N)c(SCC(=O)N3CC(=O)Nc4ccccc43)nc2c1	?	7.31µM*	i	-4.7	9.4%	20.6µM*
NS(=O)(=O)c1ccc(NC(=O)c2ccc(S(=O)(=O)N3CCc4ccccc43)cc2)cc1	0.8%	i	?	-11.8	-2.1%	9.4%
O=C1c2ccccc2C(=O)N1CCOCCN1C(=O)c2ccccc2C1=O	-9.0%	i	i	-2.0	2.7%	2.0%
CN1CCN(C(=S)Nc2cccc(Cl)c2)CC1	6.2%	i	13µM*	5.1	5.6%	16.9%
CN(C)c1ccc(/C=c2\[nH]c(=O)/c(=C\c3ccc(N(C)C)cc3)[nH]c2=O)cc1	.	i	i	.	.	.
N=c1c(C(=O)NCc2ccc(F)cc2)cc2c(=O)n3ccccc3nc2n1Cc1cccnc1	?	i	?	8.4	316.3%	5.8µM*
O=C(Nc1c2c(nn1-c1ccc(Cl)cc1)CS(=O)(=O)C2)c1ccccc1F	.	i	i	.	.	.
N=c1c(C(=O)NC2CCCCC2)cc2c(=O)n3ccccc3nc2n1CCc1ccccc1	2.31µM*	i	i	-6.4	i	2.59µM*
O=S(=O)(Nc1ccc(-c2ccc3nncn3n2)cc1)c1cc(F)ccc1F	-72.4%	i	i	-4.5	-0.7%	-5.2%
CC(/C=N/NC(=O)Cc1cccn1C)=C\c1ccccc1	-1.5%	i	16.4µM*	-4.9	-3.3%	3.1%
C#CC(c1ccccc1)(c1ccccc1)n1ccnc1	.	i	?	.	.	.
COc1ccccc1NC(=O)Cn1c(=O)n(-c2ccc(C)cc2)c(=O)c2ccc(C(=O)NCc3ccco3)cc21	.	i	i	.	.	.
CCOC(=O)c1oc2ccccc2c1CN1CC(C)OC(C)C1 (centres undefined)	1.2%	i	i	12.2	-2.0%	-0.1%
C[C@@H](C(=O)Nc1ccc2ccccc2c1)[C@H]1C[C@]1(C)[C@H](NC(=O)OCc1ccccc1)c1ccccc1	?	i	?	3.9	-0.3%	?
Nc1nc(COC(=O)c2ccc3c(c2)OCCO3)nc(Nc2ccccc2)n1	-2.4%	i	20.6µM*	?	-3.6%	11.5%
N#Cc1nc(-c2ccccc2F)oc1NCCN1CCOCC1	-0.3%	i	i	-13.3	3.3%	9.1%
COc1c(Cl)cc(C(=O)Nc2ccccc2-c2ccccc2)cc1Cl	7.2%	20.6µM*	14.6µM*	-8.2	-7.0%	?
COc1cc([C@@H]2c3cc4c(cc3[C@@H](O)[C@H]3COC(=O)[C@H]23)OCO4)cc(OC)c1O[Si](C)(C)C(C)(C)C	-7.3%	5.8µM*	?	-20.5	-14.6%	?
Cc1cc(-c2nnc3sc(C4CCCCC4)nn23)n[nH]1	-0.4%	i	i	22.4	8.7%	10.4%
SMILES	SW480 rerep	KB-3-1 cytotox	KB-V1 MDR tox	Giardia killer	ASM inhibitor	MCF10A rereplic
CCOC(=O)N1CCN(CC(=O)Nc2c(C(=O)OC)[nH]c3ccc(Cl)cc23)CC1	1.6%	16.4µM*	2.31µM*	-2.0	5.8%	28.8%
COc1ccccc1NS(=O)(=O)c1cccc(C(=O)N2CCCCCCC2)c1	-3.8%	i	16.4µM*	-7.3	1.3%	-0.4%
COc1ccc(/C=C2\CCc3ccccc3C2=O)cc1O	0.517µM*	3.66µM*	5.17µM*	?	-3.1%	?
Cc1c(Cl)cccc1-n1ncc(C(=O)N2CCN(C)CC2)c1C1CCN(C(=O)OC(C)(C)C)CC1	.	i	?	.	.	.
Nc1c(Cl)ncnc1N/N=C/c1ccccn1	?	8.2µM*	i	-16.5	3.5%	?
Cc1cc(NC(=O)c2ccccc2Cl)ccc1NC(=O)c1ccccc1Cl	-2.5%	i	i	2.6	-4.6%	2.6%
CC1CCN(c2ccc3c(c2)S(=O)(=O)c2ccccc2C3=O)CC1	23.1µM*	i	i	-6.0	34.7%	18.4µM*
CC(=O)Nc1ccc2ccccc2c1	-13.2%	i	i	21.7	-0.4%	17.7%
COc1ccc(-c2[nH]c3ccccc3c2SCCNC(=O)c2ccc(S(=O)(=O)N(C)C)cc2)cc1	.	?	i	.	.	.
Cc1cc(C)cc(NC(=O)Cc2csc(COc3cccc(C)c3)n2)c1	.	i	i	.	.	.
Cc1nc(NC(=O)c2ccco2)sc1C(=O)Nc1ccc(Br)cc1	1.3%	?	i	-13.3	-14.6%	23.1µM*
O=C(NCc1ccccc1)C1(C(F)(F)F)C/C(=C\Cc2ccccc2)CCCO1 (centres undefined)	.	.	.	13.3	.	.
Cc1c(Cl)cccc1-c1ccc(/C=N/n2cnnc2)o1	?	?	2.91µM*	-11.3	-13.4%	5.7%
COc1ccc(Cc2c(-c3cccc(Cl)c3)nc3c(C)cc(Br)cn23)c(C)c1	.	?	i	.	.	.
CC(=O)N1CCCc2cc(S(=O)(=O)N3CCCC(C(=O)Nc4cccc(Cl)c4C)C3)ccc21 (centres undefined)	.	i	i	.	.	.
COc1ccc2[nH]c3c(N4CCC(O)(c5cccc(C(F)(F)F)c5)CC4)ncnc3c2c1	?	13µM*	18.4µM*	-10.4	38.4%	?
CCOC(=O)c1cc([N+](=O)[O-])sc1NC(=O)CC	-2.7%	?	?	-85.9*	-9.1%	-2.6%
